Bioassay records: PubChem, National Center for Advancing Translational Sciences (NCATS)
IL-1B inflam inh – inflammasome signaling inhibition, IL-1 beta readout | THP-1 LPS/ATP IL-1B secretion, AlphaLISA, 16 h; hits give low values | activity change, % at 57.5 µM | 360,000 compounds, 4.7% hits | AID 743279; in the data active = activity change below about -50%; inconclusive = mostly about -30% to -49%; note: % is set by controls: 0 for no effect and ±100 for the full control effect
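Secreted IL-1B measured by AlphaLISA bead assay after 16 h compound exposure of THP-1 cells; compounds (final up to 57.5 uM) added 1 h before LPS (250 ng/mL) and ATP (1.25 mM) stimulation; lower signal means less secretion.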
DT40 TDP1 no CPT – qHTS for Inhibitors of human tyrosyl-DNA phosphodiesterase 1 (TDP1): qHTS in cells in absence of CPT | DT40 Tdp1-/- hTDP1 cells, no CPT, ATP luminescence, 48 h | Potency, µM (highest dose often 46.2 µM), without a hit: at the highest dose activity change, negative = growth inhibition, usual class: inhibitors | 420,000 compounds, 15% hits | AID 686978, 2013; note: potency is the fitted concentration of half-maximal effect; % is set by controls: 0 for no effect and ±100 for the full control effect; nearly all actives have a fitted effect of over 55% in size
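Compound effects on proliferation are scored in DT40 Tdp1-/-;hTDP1 cells in the absence of CPT. ATP levels (CellTiter-Glo luminescence) are recorded after a ≥48 hr, 37 °C incubation.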
HepG2 viability – counter-screen for TGF-b inhibitors: cytotoxicity in HepG2 cells; HepG2 CAGA-GFP viability, ATP luminescence, 18 h; Potency, µM (doses to about 46.1 µM), inactives show top-dose activity change, negative = cytotoxicity, hits mostly cytotoxic; 410,000 compounds, 0.76% hits; AID 588856; note: potency is the fitted concentration of half-maximal effect
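HepG2 CAGA-GFP cells (1000/well, DMEM with 1% FBS) received compound, then TGF-beta at 500 pg/mL final, and were incubated 18 hours at 37 degrees C. Viability was read by CellTiter-Glo luminescence. Media-only wells were set as complete cell-killing and DMSO as no toxicity.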
DT40 TDP1 CPT – growth inhibition of DT40 Tdp1-/-;hTDP1 cells with camptothecin (screen for TDP1 inhibitors); chicken DT40 Tdp1-/-;hTDP1 cells + 20 nM CPT, ATP luminescence, 48 h; Potency, µM (titrated, usually from 46.2 µM), without a hit: top-dose activity change, negative = growth inhibition, usual class: inhibitors; 420,000 compounds, 12% hits; note: potency is the fitted concentration of half-maximal effect; % is set by controls: 0 for no effect and ±100 for the full control effect; nearly all actives have a fitted effect of over 55% in size
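Chicken DT40 Tdp1-/- cells complemented with human TDP1, 400 cells/well, exposed to compounds plus 20 nM camptothecin for at least 48 h at 37 C; viability read as ATP content by CellTiter-Glo luminescence.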
TDP1 block – blocks human tyrosyl-DNA phosphodiesterase 1. Q9NUW8. Potency, µM (top dose mostly 130 µM), for inactives: top-dose activity change, negative = inhibition, most hits filed as inhibitors. AID 485290. recombinant TDP1, AlphaScreen DNA substrate cleavage. 350,000 compounds, 0.28% hits; note: potency is the fitted concentration of half-maximal effect; % is set by controls: 0 for no effect and ±100 for the full control effect; nearly all actives have a fitted effect of over 40% in size
Target sequence (Q9NUW8 whole entry, looked up): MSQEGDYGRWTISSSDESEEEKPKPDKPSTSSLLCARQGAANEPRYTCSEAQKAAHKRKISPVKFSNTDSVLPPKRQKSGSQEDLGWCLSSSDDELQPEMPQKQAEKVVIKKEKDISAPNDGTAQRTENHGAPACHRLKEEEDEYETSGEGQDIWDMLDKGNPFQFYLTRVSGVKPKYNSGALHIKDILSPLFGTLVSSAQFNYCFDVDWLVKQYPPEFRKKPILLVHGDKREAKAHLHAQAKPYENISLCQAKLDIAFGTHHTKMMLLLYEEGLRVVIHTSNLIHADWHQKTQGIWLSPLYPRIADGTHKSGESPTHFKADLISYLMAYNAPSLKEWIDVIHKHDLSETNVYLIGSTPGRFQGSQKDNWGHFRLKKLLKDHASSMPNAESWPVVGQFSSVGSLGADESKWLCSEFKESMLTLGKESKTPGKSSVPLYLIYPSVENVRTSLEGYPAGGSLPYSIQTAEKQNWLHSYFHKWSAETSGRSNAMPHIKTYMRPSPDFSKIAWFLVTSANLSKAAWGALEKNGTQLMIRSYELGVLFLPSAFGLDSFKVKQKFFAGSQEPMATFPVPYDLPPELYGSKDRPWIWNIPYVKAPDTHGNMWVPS
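Enzyme-compound mixtures sat 15 min at room temperature, followed by a 5 min reaction with 15 nM final substrate and 10 min with AlphaScreen beads. Recombinant human Tdp1 was used at 1 nM final.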
TGFb inhibitor – TGF-b pathway inhibition; HepG2 CAGA-GFP TGF-b/SMAD3 reporter, GFP fluorescence, 18 h; TGF-beta stimulated, 500 pg/mL final; Potency, µM (titrated, usually from 46.1 µM), for the others: at the highest dose activity, negative = inhibition, most hits filed as inhibitors; 410,000 compounds, 1.2% hits; AID 588855; note: potency is the fitted concentration of half-maximal effect; % is set by controls: 0 for no effect and ±100 for the full control effect; nearly all actives have a fitted effect of over 65% in size
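Inhibition was scored as loss of TGF-beta-induced (500 pg/mL final, 18 hours, 37 degrees C) GFP in HEPG2 cells carrying a CAGA-GFP reporter, in DMEM with 1% FBS. Well GFP was summed per cell; Activity was normalised to unstimulated and stimulated DMSO wells, then concentration-response fitting.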
Starred values were filed as active, the others as inactive; u = inconclusive; x = not tested or not shown; [ ] = another dose, or the depositor's remark. Rows were chosen to be rich in hits. Some 19% of all compounds tested hit in one or more screens of this group. Unless noted, calls come from the whole dose curve; as a rule, active = well fitted curve in the direction sought with a large enough effect; inconclusive = small, poorly fitted or top-dose-only effect, or another doubt; inactive = no such curve, though single readings can be large; an effect the other way counts as inactive or inconclusive.

SMILES | IL-1B inflam inh | DT40 TDP1 no CPT | HepG2 viability | DT40 TDP1 CPT | TDP1 block | TGFb inhibitor
COC(=O)c1cnc(Nc2nc(C(N)Cc3ccc(Cl)cc3)cs2)nc1C(F)(F)F (centres undefined) | -21 | 23µM* | -89% | u | x | u
Cc1ccc(S(=O)(=O)c2nnn3c2nc(N2CCC(C(N)=O)CC2)c2ccccc23)cc1 | u | 17% | 2% | -1% | 1% | 2%
COc1ccccc1N1CSC2=C(C#N)C(c3ccc(SC)cc3)CC(=O)N2C1 (centres undefined) | 6 | 23µM* | -34% | u | 6% | -9%
CC(Nc1nc(=S)nc(Nc2ccc(F)cc2)[nH]1)c1ccccc1 (centres undefined) | 16 | u | -2% | 21µM* | x | 15%
COC(=O)CSc1ccc(C#N)c(SCC(=O)OC)c1 | -105* | -22% | -6% | 6% | 4% | -2%
O=C1CCC(C(=O)Nc2cccc(S(=O)(=O)Nc3ccccc3F)c2)=NN1 | -12 | 13µM* | 0% | 18µM* | 1% | 12%
CCOc1cc(N2CCOCC2)c(OCC)cc1NC(=O)COC(=O)c1cc2ccccc2cc1O | 3 | u | -25% | u | 3% | -16%
COC(=O)c1ccccc1NC(=O)c1ccccc1N(C)S(=O)(=O)c1ccccc1 | 3 | -18% | 1% | 26% | 0% | u
C=CCN1CC[C@@H](O)C(=C)S1(=O)=O | x | -14% | -11% | -10% | x | -7%
NC(=S)N/N=C/c1ccc(-c2ccc(SC(F)F)cc2)o1 | -30 | 5.2µM* | -53% | 3.7µM* | 10% | 10µM*
Cc1ccc(CSc2ccc3nnc(-c4cccnc4)n3n2)cc1 | 31 | 4.1µM* | -21% | 21µM* | 3% | 14%
CC(OC(=O)CN1C(=O)c2ccccc2C1=O)C(=O)N(C)c1ccccc1 (centres undefined) | 11 | -2% | 14% | -1% | 2% | 5%
COC(=O)C/C=C/[C@@H](C)[C@H](O)c1ccccc1Br | x | x | x | x | 8% | x
CCCOc1c(OC)cccc1C1CC(=O)Nc2cc3c(cc21)OCO3 (centres undefined) | 2 | 21µM* | 6% | u | 3% | -2%
Cc1ccc(-c2noc(C3CCN(C(=O)Nc4ccc(C#N)cc4)CC3)n2)o1 | -8 | u | -14% | 23µM* | 5% | 13%
CCCCC(=O)NNC(=S)NC(=O)c1ccc(C)cc1 | 61 | u | -23% | -104% | 6% | -10%
COC(=O)NC(/C(C(=O)OC)=C(\C)NCc1ccccc1)c1cccc(F)c1 (centres undefined) | x | x | x | x | 4%[21 µM] | x
CC1(C)Cc2c(sc3c2c(=N)n(Cc2ccco2)c(=O)n3CC(=O)Nc2cccc(Cl)c2)CO1 | u | 21µM* | -5% | u | -4% | -66%
COc1ccc(C(NC(=O)C2CCN(C/C=C/c3ccc(OC(C)=O)c(OC)c3)CC2)c2ccccn2)cc1 (centres undefined) | -17 | 21µM* | -33% | u | x | -16%
O=C(CSc1cn(Cc2cccc(F)c2)c2ccccc12)NCc1ccc(F)cc1 | 12 | -6% | -73% | -7% | -1% | -26%
Cc1cc(C)c(S(=O)(=O)N2C[C@H]3CON(C)[C@H]3C[C@H]2c2ccc(N3CCCCC3)cc2)c(C)c1 | 5 | u | -9% | u | x | u
